Assay results reported in PubChem BioAssay (Tox21).
Inconclusive results are not listed. Entries that show only a call come without a potency. Calls of active or inactive are those of the source. The call rests on the fitted dose curve; in most records, active means well fitted cell-killing curve with a large enough effect in the repeat runs; inconclusive means weak or mixed curves, or effect the other way; inactive means flat fitted curve, though single readings scatter.
Potency means the concentration at half of the fitted maximal effect.

Experiment: qHTS assay to identify small molecule antagonists of the constitutive androstane receptor (CAR) signaling pathway - cell viability counter screen (AID 1224837); further: nearly all actives have a fitted effect of over 45% in size
Settings: HepG2-CYP2B6-hCAR viability, CellTiter-Fluor, 23 h, co-treated with 50 nM CITCO; series mostly up to 92.4 µM
Text: National Center for Advancing Translational Sciences [NCATS]
NIH Chemical Genomics Center [NCGC]
U.S. Environmental Protection Agency [EPA]
National Institutes of Environmental Health Sciences [NIEHS]
National Toxicology Program [NTP]
U.S. Food and Drug Administration [FDA]
The constitutive androstane receptor (CAR) is a nuclear receptor which regulates multiple drug metabolizing enzymes (DMEs) and transporters. Activating CAR will generally increase the transcription and subsequent translation of CYP2B6 and CYP3A4. These two DMEs represent about 50% of the drug metabolizing potential in the body. When CAR is deactivated, the metabolizing potential in the body will decrease, subsequently increasing the toxicity in the body or lowering the therapeutic potential of a pro-drug. Recently, there have also been studies performed indicating CARs role in energy metabolism and cancer therapy. Therefore, inhibiting CARs activity could have a potential effect on diabetes and cancer. Identifying environmental toxins and compounds which modulate CAR, through the use of the Tox21 10K compound collection, will be an important step in determining the toxicity and potential therapeutic effects these factors will have on the human body. To differentiate true CAR antagonists from cytotoxic substances, the assay is multiplexed with a cell viability assay.
Tox21 Assay Protocol Summary:
A double-stable (hCAR and CYP2B6-2.2kb) transfected cell line, derived from human hepatoma (HepG2) cells, was utilized for the duration of the quantitative high-throughput screens. The HepG2-CYP2B6-hCAR cells were dispensed at 2500 cells/4 uL/well in 1536-well white solid bottom plates using a Multidrop Combi. After the assay plates were incubated at 37 C/5% CO2 for 4 hrs, 23 nL of compounds at 15 concentrations (from 5-48 columns) or positive control (from 1 to 4 columns) were transferred to the assay plates using a Pintool station. One uL of CITCO (final concentration = 50 nM) was added, using a Flying Reagent Dispenser, inside each well. After a 23 hr incubation period at 37 C/5% CO2, 1 uL of CellTiter-Fluor reagent was added into each well of the assay plates using a Flying Reagent Dispenser. The fluorescence intensity in the plates was then measured using a ViewLux plate reader.
In the case of `OCC1CC=CCC1` (stereo not given), the Potency was “inactive”.
In the case of `O=C(OCCOCCO)c1ccccc1Nc1cccc(C(F)(F)F)c1`, the Potency was “inactive”.
With `Cc1ccccc1N1C(=O)c2cc(S(N)(=O)=O)c(Cl)cc2NC1C` (stereo not given) the Potency was “inactive”.
In the case of `CC(CCO)CCc1ccccc1` (stereo not given), the Potency was “inactive”.
In the case of `Cc1ccc(Nc2nccc(N(C)c3ccc4c(C)n(C)nc4c3)n2)cc1S(N)(=O)=O`, the Potency was “inactive”.
With `COC(=O)c1cc(S(N)(=O)=O)ccc1OC` the Potency was “inactive”.
In the case of `Nc1nccs1`, the Potency was “inactive”.
For `C/C=C/C=C/CCCCCCCO`, the Potency was “inactive”.
For `CC1=CC(=O)CC(C)(C)C1(O)/C=C/C(C)=C\C(=O)O` (stereo not given), the Potency was “inactive”.
For `CC(=O)OCC(=O)[C@H]1CC[C@H]2[C@@H]3CCC4=CC(=O)CC[C@]4(C)[C@H]3CC[C@]12C`, the Potency was “inactive”.
In the case of `CCOC(=O)N1CCC(n2c(=O)[nH]c3cc(Cl)ccc32)CC1`, the Potency was “inactive”.
For `COC(=O)[C@@H]1CC2=CC(=O)CC[C@]2(C)[C@@]23O[C@@H]2C[C@@]2(C)[C@@H](CC[C@@]24CCC(=O)O4)[C@H]13`, the Potency was “inactive”.
With `CCC(C)(O)CCC=C(C)C` (stereo not given) the Potency was “inactive”.
With `C=CCNc1nc(NCC=C)nc(N2CCN(C(c3ccc(F)cc3)c3ccc(F)cc3)CC2)n1` the Potency was “inactive”.
In the case of `COc1ccc([C@@H]2Sc3ccccc3NC(=O)[C@@H]2O)cc1`, the Potency was “inactive”.
In the case of `C/C=C(\C)C(=O)OCCC(C)CCC=C(C)C` (stereo not given), the Potency was “inactive”.
In the case of `Oc1cc(O)c(Cl)cc1Cl`, the Potency was “inactive”.
For `N#C[C@@H]1C[C@@H]2C[C@@H]2N1C(=O)[C@@H](N)C12CC3CC(CC(O)(C3)C1)C2`, the Potency was “inactive”.
With `O=C(C(=O)c1ccccc1)c1ccccc1` the Potency was “inactive”.
With `C[C@@H]1C[C@H]2[C@@H]3CCC4=CC(=O)C=C[C@]4(C)[C@@]3(F)[C@@H](O)C[C@]2(C)[C@H]1C(=O)CO` the Potency was “inactive”.
In the case of `CC(=O)Oc1ccc2c(c1)CC[C@@H]1[C@@H]2CC[C@]2(C)[C@@H](O)CC[C@@H]12`, the Potency was “inactive”.
In the case of `COC(=O)CC(=O)C(C)(C)C`, the Potency was “inactive”.
With `CC(C)CCCCCOC(=O)CCCCC(=O)OCCCCCC(C)C` the Potency was “inactive”.
For `CCNC(=O)N1CCN(CCCC(c2ccc(F)cc2)c2ccc(F)cc2)CC1`, the Potency was 21.1 µM (active).
With `OC/C(Br)=C(\Br)CO` the Potency was “inactive”.
In the case of `CCCOCCOCCO`, the Potency was “inactive”.
In the case of `COc1cc2c(cc1OC)-c1cc(=Nc3c(C)cc(C)cc3C)n(C)c(=O)n1CC2`, the Potency was “inactive”.
With `C[N+](C)(C)CCOC(N)=O` the Potency was “inactive”.
For `C1COCO1`, the Potency was “inactive”.
For `CC[C@H](NC(=O)c1cc(F)ccc1NS(=O)(=O)c1cccc2cccnc12)c1ccccc1`, the Potency was “inactive”.
For `CCCCN(CCCC)CCCOC(=O)c1ccc(N)cc1`, the Potency was “inactive”.
In the case of `CC(C)CCCCCCOC(=O)CCCCC(=O)OCCCCCCC(C)C`, the Potency was “inactive”.
In the case of `C=CCOC(=O)/C=C\C(=O)OCC=C`, the Potency was “inactive”.
For `CCCCOC(=O)CCS`, the Potency was “inactive”.
With `CC(C)C(OC(=O)c1ccccc1)C(C)(C)COC(=O)c1ccccc1` (stereo not given) the Potency was “inactive”.
In the case of `CCCCC(=O)O[C@]1(C(=O)CO)CC[C@H]2[C@@H]3CCC4=CC(=O)CC[C@]4(C)[C@H]3[C@@H](O)C[C@@]21C`, the Potency was “inactive”.
In the case of `CNC(=O)N(c1ccccc1)c1ccccc1`, the Potency was “inactive”.
In the case of `Cc1ccc(/C=N/n2c(-c3ccccc3)csc2=S)cc1`, the Potency was “inactive”.
With `CC(N)CN` (stereo not given) the Potency was “inactive”.
In the case of `OC(CCCN1CCCCC1)(c1ccccc1)c1ccccc1`, the Potency was “inactive”.
